The campaign covered roughly 16,000 compounds. About 5,800 (36%) were called active. Roughly 23% stayed inconclusive and do not appear here. The list shows a part of the results. Unmarked numbers belong to inactive results. Calls follow the shape of the dose curve; as a rule, active = well fitted curve in the direction sought with a large enough effect; inconclusive = small, poorly fitted or top-dose-only effect, or effect the other way; inactive = no such curve, though single readings can be large or run the other way.
% is scaled to controls: 0 for no effect and ±100 for the full control effect.

The target of the assay is Cytochrome P450 2C19 (Homo sapiens) (UniProt P33261). The assay can be described thus: Cytochrome panel assay with activity outcomes. The following applies: recombinant CYP, pro-luciferin dealkylation, luminescence, p450-cyp2c19; series mostly up to 57.1 µM.
Cytochrome P450 2C19 (Homo sapiens), sequence (P33261 whole entry, looked up): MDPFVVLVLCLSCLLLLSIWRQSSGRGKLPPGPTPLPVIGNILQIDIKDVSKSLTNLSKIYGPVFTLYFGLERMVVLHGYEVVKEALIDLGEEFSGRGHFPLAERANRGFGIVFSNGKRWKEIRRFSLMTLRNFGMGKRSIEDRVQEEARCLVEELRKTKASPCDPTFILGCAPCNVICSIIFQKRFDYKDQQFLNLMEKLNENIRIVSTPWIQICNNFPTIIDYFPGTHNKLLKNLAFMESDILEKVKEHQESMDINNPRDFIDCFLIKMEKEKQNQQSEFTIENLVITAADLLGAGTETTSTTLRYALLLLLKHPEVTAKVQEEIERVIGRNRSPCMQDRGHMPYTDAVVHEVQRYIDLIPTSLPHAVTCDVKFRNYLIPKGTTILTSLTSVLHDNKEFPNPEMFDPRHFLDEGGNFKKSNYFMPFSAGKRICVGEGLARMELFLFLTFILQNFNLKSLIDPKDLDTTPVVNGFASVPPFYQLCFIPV
By AC50 is commonly meant the concentration at which the activity in the assay is half-maximal. With `Cc1cc(C)nc(Nc2n[nH]c(COc3cccc4ccccc34)n2)n1`, the AC50 result is “inactive”.
Take `Cc1ccccc1-c1nc(Nc2ccncc2)c2ccccc2n1`: the AC50 result is “inactive”.
With `CN1CCN(c2cc(-c3ccccc3C(F)(F)F)ncn2)CC1`, the AC50 was 10 µM (active).
The same measure, in the same setting: next, `C[C@@H](C(=O)O)[C@@H]1C[C@@]1(C)[C@@H](NC(=O)OCc1ccccc1)c1ccccc1`: “inactive”; `COc1ccc(N2CCN(Cc3nc4c(c(=O)n(C)c(=O)n4C)n3CC(C)=O)CC2)cc1`: “inactive”.
Take `Cc1ccc(-n2nc(C)c3c2OC(N)=C(C#N)C3c2ccco2)cc1` (stereo not given): the AC50 was 8.91 µM (active).
With `CN(C)Cc1ccc(O)c(CN(C)C)n1`, the activity, negative = inhibition is -0.0983% [at 11.4 µM].
For the molecule `CC(C)=CCC/C(C)=C/CO/N=C1/C[C@@H](O)[C@@H](O)[C@@H]2[C@@H]3C(=O)N(C[C@@H]4CCCO4)C(=O)[C@H]3CC[C@@H]12`, the activity, negative = inhibition was 29.8% [at 11.4 µM].
With `Clc1ccccc1-c1cc(NCc2cccnc2)ncn1`, the AC50 result is “inactive”.
Still for that read-out and setting: next, `CN(C)CCC=C1c2ccccc2C=Cc2ccccc21`: “inactive”; `Nc1c(-c2cccs2)cnn1-c1nc(-c2ccc(Cl)cc2Cl)cs1`: 0.0708 µM (active).
Same read-out and setting: next, `COc1ccc(/C=N/NC(=O)c2cc(-c3ccc(C)cc3C)nc3ccccc23)cc1COC(C)=O`: “inactive”; `CC(=O)N(/N=C1\Sc2ccccc2C1=O)c1ccccc1`: 3.16 µM (active); `COc1cccc(N2C(=O)C(CC(=O)Nc3ccccc3)N(C3CCCCC3)C2=O)c1` (stereo not given): 4.47 µM (active).
Same read-out and setting: the entry for `CC(C)(C)NC[C@H](O)COc1cccc2[nH]c(=O)[nH]c12` is “inactive”; for `O=C(ON=C1CCN(S(=O)(=O)c2ccccc2)CC1)c1ccccc1` it is “inactive”.
On to `CCOC(=O)C1=C(C)NC(=S)NC1c1cccc(O)c1` (stereo not given), for which the half-maximal activity concentration (AC50) was 25.1 µM (active).
Take `O=C1CN2CCN(CC2)CC(=O)Nc2ccc(cc2)S(=O)(=O)c2ccc(cc2)NC(=O)CN2CCN(CC2)CC(=O)Nc2ccc(cc2)S(=O)(=O)c2ccc(cc2)N1`: the activity, negative = inhibition is -8.07% [at 11.4 µM].
With `COCCn1c(C)cc2c(c1=O)C(c1ccccc1F)C(C#N)=C(N)O2` (stereo not given), the AC50 result was “inactive”.
For the molecule `CCOC(=O)c1sc(C)c(C(=O)NCC(C)(C)CN(C)C)c1N`, the AC50 is 28.2 µM (active).
Consider `Brc1ccc(-c2csc(N3CCC(c4ccccc4)C3)n2)cc1` (stereo not given), for which the half-maximal activity concentration (AC50) is 10 µM (active).
Consider `CC(=O)N[C@H](c1ccccc1)[C@@]1(C)C[C@@H]1[C@@H](C)C(=O)Nc1ccc2ccccc2c1`, for which the AC50 was 5.01 µM (active).
The same measure, in the same setting: the entry for `Cc1ccccc1OC/C(O)=C(\C#N)c1nc2ccccc2[nH]1` is “inactive”.
For the molecule `Cc1cc(C=C(C#N)C#N)c(C)n1-c1ccccc1`, the AC50 was 1 µM (active).
On to `c1ccc2nc(C3=NCCN3)cnc2c1`, for which the AC50 entry was “inactive”.
Regarding `Cc1ccc(N(C(C)C(=O)Nc2cc(Cl)ccc2Oc2ccccc2)S(C)(=O)=O)cc1` (stereo not given), the half-maximal activity concentration (AC50) was 1.41 µM (active).
The same measure, in the same setting: the figure for `COc1ccccc1-c1nc(N(C)Cc2ccco2)c2ccccc2n1` is 20 µM (active).
On to `COc1cccc(-c2nc(Nc3ccncc3)c3ccccc3n2)c1`, for which the AC50 is 3.16 µM (active).
As to `O=C(CSc1ccccc1C(=O)O)NCc1ccco1`, the AC50 result is “inactive”.
Consider `O=C(CSc1nnc2c(n1)[nH]c1ccc(F)cc12)OCc1ccccc1`, for which the half-maximal activity concentration (AC50) was 0.398 µM (active).
The same measure, in the same setting: next, `COc1cc(/C=N\Nc2ccc([N+](=O)[O-])cc2)ccc1OCC(=O)Nc1ccc(C)c(C)c1`: 3.98 µM (active).
On the same count and under the same terms, next, `O=S(=O)(CC(O)COc1ccccc1Cl)c1ccccc1` (stereo not given): 7.08 µM (active); `Cc1cc(CNC(=O)[C@@H]2C[C@H]2[C@@H](NP(=O)(c2ccccc2)c2ccccc2)c2ccccc2)nn1C`: “inactive”.
Turning to `O=C(Nc1cccc(NC(=O)N2CCN(c3ccccc3)CC2)c1)N1CCN(c2ccccc2)CC1`, the AC50 is 5.01 µM (active).
Still for that read-out and setting: next, `N[C@H](Cn1ccc(=O)n(Cc2ccccc2C(=O)O)c1=O)C(=O)O`: “inactive”.
The same measure, in the same setting: next, `COC(=O)c1ccc(Cl)c(NC(=O)c2ccc(-c3ccccc3)cc2)c1`: “inactive”; `CCc1sc(-c2c(C#N)c(N)nc3c2CCCCCC3)cc1[N+](=O)[O-]`: 3.98 µM (active); `C/C(=N\NC(=S)Nc1ccc(F)cc1)C1CC1`: 0.562 µM (active).
Still for that read-out and setting: next, `Cc1noc(C)c1-c1cc(N2CCN(C)CC2)ncn1`: “inactive”; `CN(C)C(=O)c1ccc(-c2nc(Nc3ccc(F)cc3)c3ccccc3n2)cc1`: 31.6 µM (active).
With `COc1ccc(OCC(=O)NNC(=O)c2ccc(-c3ccccc3)cc2)cc1`, the AC50 result was “inactive”.
The same measure, in the same setting: next, `CC(C)Cn1c(SCc2nc3ccccc3c(=O)[nH]2)nc2ccccc2c1=O`: 2.51 µM (active); `C[C@@]1(C(NC(=O)Cc2ccccc2)c2ccc(-c3ccccc3)cc2)C[C@H]1C1CCCCC1` (stereo not given in full): “inactive”; `CC1(C)CC(=O)c2c(Cc3ccccc3)n[nH]c2C1`: 15.8 µM (active).
Turning to `O[C@H](COc1ccccc1)CN1CCCCC1`, the activity, negative = inhibition was 3.88% [at 11.4 µM].
In the case of `COc1ccc(C(=O)N2CCC3(CC2)CN(Cc2ccc(C#N)cc2)C3)cc1`, the AC50 result was “inactive”.
The same measure, in the same setting: the figure for `O=C(N/N=C1\CCCc2ccccc21)c1ccc([N+](=O)[O-])cc1Cl` is 4.47 µM (active).
For the molecule `COc1ncc2nc(-c3cc(F)cc(F)c3)c(=O)n(CCC#N)c2n1`, the AC50 entry is “inactive”.
The same measure, in the same setting: the figure for `CC(C)(C)NC(=O)CSC(=Nc1ccc(F)cc1)NC#N` is 2.82 µM (active).
Same read-out and setting: next, `CCCCC(C=O)NC(=O)C(CC(C)C)NC(=O)OCc1ccccc1` (stereo not given): 10 µM (active); `CN(C)c1ncc2nc(-c3cc(F)cc(F)c3)c(=O)n(CCc3ccccc3)c2n1`: “inactive”; `COc1ccc2c(=O)cc(-c3ccncc3)oc2c1OC`: 1.58 µM (active).
Still for that read-out and setting: the figure for `O=S(=O)(c1cccc2nsnc12)N1CCCC1` is 0.891 µM (active); for `COC(=O)c1cc2c(ccn2-c2ccc(F)cc2)n1CC(C)C` it is 3.16 µM (active); for `N#Cc1cccc(NC(=O)N2CCCC3(CCN(C(=O)c4cc(C(F)(F)F)cc(C(F)(F)F)c4)CC3)C2)c1` it is “inactive”.
In the case of `C=CCn1c(SCC(=O)Nc2c(C)n(C)n(-c3ccccc3)c2=O)nc2sc(C)c(-c3ccccc3)c2c1=O`, the AC50 is 15.8 µM (active).
In the case of `NS(=O)(=O)c1cc2c(cc1Cl)=NC(CCC(=O)O)=NS=2(=O)O`, the activity, negative = inhibition is 22.1% [at 11.4 µM].
In the case of `Nc1nc2c(c(=O)[nH]1)N[C@H](CCNc1ccc(C(=O)O)cc1)CN2`, the activity, negative = inhibition was 0.2% [at 11.4 µM].
With `Cc1ccc(CS(=O)(=O)CCC(=O)NCCCN2CCCC2=O)cc1`, the AC50 entry was “inactive”.
Regarding `CN1CCN(CCCNC(=O)c2ccc(CSCc3cccc(Cl)c3)o2)CC1`, the AC50 entry was “inactive”.
For the molecule `O=c1[nH]cc(CS(=O)(=O)Cc2c[nH]c(=O)[nH]c2=O)c(=O)[nH]1`, the activity, negative = inhibition is 41% [at 11.4 µM].
With `O=C(CN(c1ccccc1)S(=O)(=O)c1ccccc1[N+](=O)[O-])NN=C1CCCCCCC1`, the AC50 was 0.794 µM (active).
Same read-out and setting: next, `Cc1ccc2c(c1)C1(SCCS1)C(=O)N2`: 25.1 µM (active); `Cc1cc(NC(=O)C2C3C(=O)N(Cc4ccc(Cl)cc4)C(C(=O)NC(C)(C)C)C34C=CC2(C)O4)no1` (stereo not given): “inactive”; `COCCN(C(=O)C(C)C)c1nnc(-c2ccc(C)cc2)s1`: 7.94 µM (active).
On to `Cn1c(=O)c(-c2ccc(F)c(F)c2)nc2cncnc21`, for which the AC50 entry is “inactive”.
The same measure, in the same setting: next, `CS(=O)(=O)N1CCC2(CCN(C(c3ccccc3)c3ccccc3)CC2)CC1`: “inactive”.
As to `O=C(O)c1cc2cc(Cl)ccc2oc1=O`, the AC50 result was “inactive”.
Same read-out and setting: the entry for `C/C(=N\N=C1\NC(=O)CC(C(=O)O)S1)c1cccs1` (stereo not given) is “inactive”; for `CN(C)Cc1ccccc1-c1cncnc1NCc1cccs1` it is “inactive”.
As to `COC(=O)CCCC(=O)O`, the activity, negative = inhibition was 37.5% [at 11.4 µM].
Consider `CC(C)CC(C(=O)OCC(=O)Nc1ncc(Cl)cc1Cl)N1C(=O)c2ccccc2C1=O` (stereo not given), for which the AC50 is 2.24 µM (active).
Take `O=C(CSc1nc2ccccc2c(=O)n1NC(=O)Cc1ccccc1)NCc1ccccc1Cl`: the AC50 was 0.794 µM (active).
As to `COc1ccc(CCN(C)CCc2ccc(OC)c(OC)c2)cc1OC`, the AC50 entry was “inactive”.
On the same count and under the same terms, next, `Cc1cccc(NC(=O)C2(c3ccccc3)CC2(Cl)Cl)c1` (stereo not given): 1 µM (active).
`O=[N+]([O-])c1cccc2c[nH]nc12`: the AC50 result was “inactive”.
Regarding `CCn1c2ccccc2c2cnc(N=CN(C)C)c(C#N)c21`, the concentration at half-maximal activity (AC50) is 28.2 µM (active).
Still for that read-out and setting: next, `Clc1ccc(COc2ccccn2)cc1Cl`: 2.24 µM (active); `COC(=O)/C(=C\C(=O)c1ccccc1)Nc1cccc(C(F)(F)F)c1`: 5.01 µM (active); `Cc1ccn2c(NC(=O)c3ccccc3)c(-c3cccs3)nc2c1`: 17.8 µM (active).
For `CCOC(=O)c1oc2ccccc2c1NC(=O)c1cc(OC)cc(OC)c1`, the half-maximal activity concentration (AC50) was 25.1 µM (active).
Consider `COCC(=O)Nc1c(I)c(C(=O)NC[C@@H](O)CO)c(I)c(C(=O)N(C)C[C@@H](O)CO)c1I`, for which the AC50 entry was “inactive”.
The same measure, in the same setting: the figure for `CC1=C(C(=O)Nc2cccnc2)C(c2cccnc2)n2nc(-c3cccs3)nc2N1` (stereo not given) is 11.2 µM (active); for `CN(Cc1ccco1)c1ncnc2ccc(-c3cccnc3)cc12` it is 7.94 µM (active); for `CC(=O)c1ccc(OC(=O)C2c3ccccc3Oc3ccccc32)cc1` it is 25.1 µM (active).
The same measure, in the same setting: next, `O=C(NCCNS(=O)(=O)c1ccccc1Cl)c1cc(OCC(F)(F)F)ccc1OCC(F)(F)F`: 14.1 µM (active); `O=C(O)[C@@H]1CCCNC1`: “inactive”.
Consider `COC(=O)N1CCC2(CC1)CN(C(=O)Nc1cccc(C#N)c1)C2`, for which the AC50 result is “inactive”.
For `CO[C@H]1COC(=O)CCC[C@@H](C)[C@H](OC)COC(=O)[C@@H](C)NC(=O)C/C=C\[C@@H]1C`, the activity, negative = inhibition is 31.3% [at 11.4 µM].
For the molecule `CCNc1ncc2nc(-c3cn(C)c4ccccc34)c(=O)n(CCC#N)c2n1`, the AC50 entry was “inactive”.
The same measure, in the same setting: next, `CN(C)c1ncc2nc(-c3ccccc3)c(=O)n(Cc3ccc(F)cc3)c2n1`: “inactive”; `CCC(=O)O[C@@]1(C(=O)CCl)[C@@H](C)C[C@@H]2[C@H]3CCC4=CC(=O)C=C[C@@]4(C)[C@]3(F)[C@@H](O)C[C@@]21C`: “inactive”.
For the molecule `O=C(Nc1cccnc1)C1COc2ccccc2O1` (stereo not given), the concentration at half-maximal activity (AC50) was 11.2 µM (active).
Take `O=C1NCCN1Cc1ccccc1F`: the AC50 is 20 µM (active).
The same measure, in the same setting: next, `CCOc1ccc(Cc2nccc3cc(OCC)c(OCC)cc23)cc1OCC`: “inactive”.
With `O=C(Nc1cccc(Br)c1)/C(=C\c1cccnc1)NC(=O)c1ccco1`, the AC50 entry is “inactive”.
The same measure, in the same setting: next, `Fc1ccc(Nc2ccnc(-c3ccccc3C(F)(F)F)n2)cc1`: 10 µM (active); `O=C(c1ccc2c(=O)n(CC3CCCO3)c(=S)[nH]c2c1)N1CCN(c2ccccc2)CC1` (stereo not given): 11.2 µM (active).
In the case of `NCS(=O)(=O)O`, the activity, negative = inhibition was 8.81% [at 11.4 µM].
`CCC(=O)NNC(=O)CCC(=O)Nc1ccccc1`: the AC50 result was “inactive”.

The values above are taken from PubChem BioAssay AID1851 (National Center for Advancing Translational Sciences (NCATS), 2009).
